Screening data deposited in PubChem BioAssay by several laboratories.
Rows were chosen to be rich in hits. Some 3.5% of all compounds tested hit in one or more screens of this group.
BoNT F protease – inhibitors of Botulinum neurotoxin F light chain protease; Multiplex microsphere protease cleavage assay, flow cytometry; inhibition, % at 10 µM; hit rate 0.22% among 360,000; AID 588497; in the data active means inhibition above about 35%, passing the limit was not always enough; inconclusive means no clear call, values can overlap the other calls; further: plate controls were buffer without enzyme for full effect and enzyme alone for no effect
Autofluor counter – compound fluorescence in toxin protease inhibitor counterscreen. compound autofluorescence counterscreen, microsphere flow cytometry; hits give high values. AID 624483. fluorescence intensity (concentration not given with the values). hit rate 3.1% among 360,000; in the data active means fluorescence intensity above about 16000; inconclusive means no clear call, values can overlap the other calls
3CLpro inhibitor – SARS-CoV 3CLpro protease inhibition. AID 1706. P0C6X7. recombinant SARS-CoV 3CLpro, quenched FRET peptide cleavage. inhibition, % at 6 µM. hit rate 0.14% among 290,000; in the data active means inhibition above about 12%
Anthrax LF prot – inhibitors of Bacillus anthracis lethal factor protease; P15917; multiplex microsphere protease cleavage assay, LF; inhibition, % at 10 µM; hit rate 0.12% among 360,000; AID 588501; further: plate controls were buffer without enzyme for full effect and enzyme alone for no effect
Target sequence (P15917 whole entry, looked up): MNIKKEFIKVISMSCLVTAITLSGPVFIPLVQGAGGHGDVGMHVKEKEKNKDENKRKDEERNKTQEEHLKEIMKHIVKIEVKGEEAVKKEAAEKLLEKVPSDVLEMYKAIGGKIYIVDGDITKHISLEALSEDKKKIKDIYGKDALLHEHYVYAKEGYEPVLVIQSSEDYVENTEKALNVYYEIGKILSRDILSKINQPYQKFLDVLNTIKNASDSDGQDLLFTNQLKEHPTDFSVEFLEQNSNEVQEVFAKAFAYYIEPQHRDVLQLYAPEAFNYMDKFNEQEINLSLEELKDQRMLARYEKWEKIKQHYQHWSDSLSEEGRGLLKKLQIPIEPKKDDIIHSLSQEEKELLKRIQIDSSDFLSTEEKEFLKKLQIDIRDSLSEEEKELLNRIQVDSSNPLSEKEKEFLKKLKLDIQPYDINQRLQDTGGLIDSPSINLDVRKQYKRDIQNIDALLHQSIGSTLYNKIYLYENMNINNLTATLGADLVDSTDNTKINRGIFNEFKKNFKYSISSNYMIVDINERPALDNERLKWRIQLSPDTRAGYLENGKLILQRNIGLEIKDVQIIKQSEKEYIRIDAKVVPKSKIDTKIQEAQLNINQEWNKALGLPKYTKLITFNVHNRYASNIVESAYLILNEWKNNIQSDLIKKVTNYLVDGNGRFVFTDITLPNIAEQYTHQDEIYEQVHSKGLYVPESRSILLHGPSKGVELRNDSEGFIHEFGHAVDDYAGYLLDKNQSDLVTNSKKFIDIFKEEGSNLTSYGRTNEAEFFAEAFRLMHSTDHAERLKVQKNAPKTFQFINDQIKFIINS
BoNT A protease – inhibitors of Botulinum neurotoxin A light chain protease. multiplex microsphere protease substrate cleavage, flow cytometry. inhibition, % at 10 µM. hit rate 0.17% among 360,000. AID 588499; further: plate controls were buffer without enzyme for full effect and enzyme alone for no effect
BoNTA LC inh 2 – inhibitors of botulinum neurotoxin A light chain protease | shares compounds with BoNT A protease | multiplex microsphere protease cleavage assay, flow cytometry | inhibition, % at 10 µM | hit rate 10% among 150 | AID 602325; in the data active means inhibition above about 24%
LF protease CP2 – inhibitors of Bacillus anthracis lethal factor protease | multiplex microsphere protease cleavage assay | hit rate 7% among 150 | shares compounds with BoNT A protease | inhibition, % at 10 µM; in the data active means inhibition above about 25%
BoNT-F LC CP2 – blocks botulinum neurotoxin F light chain protease. shares compounds with BoNT A protease. multiplex microsphere protease cleavage assay, flow cytometry. inhibition, % at 10 µM. hit rate 7% among 150. AID 602336; in the data active means inhibition above about 25%
* hit, by the source's call; u = inconclusive; x = not tested or not shown. Unless noted, no stated cut-off is given here; in the data, active means inhibition above about 30%; inconclusive means no clear call, values can overlap the other calls; inactive means below that.

SMILES	BoNT F protease	Autofluor counter	3CLpro inhibitor	Anthrax LF prot	BoNT A protease	BoNTA LC inh 2	LF protease CP2	BoNT-F LC CP2
CCOC(=O)c1c(C)nc(C)c(C(=O)OCC)c1-c1ccccc1	4	9531	2	0	1	x	x	x
CC1CCN(c2ccc3c(c2)S(=O)(=O)c2cccc(C(=O)NCc4ccc(F)cc4)c2C3=O)CC1	-1	3007	x	3	8	5	2	-1
COc1ccccc1N1CCN(c2ccc3c(c2)S(=O)(=O)c2cccc(C(=O)NCC4CC4)c2C3=O)CC1	-3	3266	x	-6	0	3	3	15
O=P(O)(c1ccccc1)c1ccccc1O	u	4160	-1	-1	0	x	x	x
CC1CCN(c2ccc3c(c2)S(=O)(=O)c2cccc(C(=O)NC4CCCCC4)c2C3=O)CC1	6	4303	x	11	8	5	6	16
FC(F)(F)c1nc2nccnc2[nH]1	-2	3814	x	2	0	x	x	x
O=C(CCc1nc(-c2ccccc2)no1)Nc1cccnc1	-6	5582	-3	0	0	x	x	x
COc1ccc(-c2nc3cc(C)c(Br)c(C)n3c2Cc2ccsc2)cc1OC	-4	4388	x	0	2	3	-2	-7
COc1ccc(C(CNC(=O)c2cccc(S(=O)(=O)N3CCCCC3)c2)N2CCCC2)cc1 (centres undefined)	9	9930	x	-4	-5	0	-2	-2
O=C(Cn1c(=O)oc2ccccc21)N(Cc1ccccc1)C1CCS(=O)(=O)C1 (centres undefined)	u	4033	0	-9	-1	x	x	x
COc1ccc(-c2nc3cc(C)c(Br)c(C)n3c2Cc2ccccc2C(F)(F)F)cc1OC	-7	5906	x	-8	1	2	-2	-2
Cc1cc2nc(-c3cccc(Br)c3)c(Cc3ccsc3)n2c(C)c1Br	-8	4588	x	-7	1	4	1	7
O=C(CCc1n[nH]c(=O)[nH]c1=O)N1CCOCC1	4	6245	-2	0	0	x	x	x
O=C(CCC1CCCC1)N1CCN(S(=O)(=O)c2ccc(Br)cc2)CC1	83*	6066	x	89*	80*	2	0	6
COCCN(C(=O)COC(=O)CCOc1ccccc1C)c1c(N)n(Cc2ccccc2)c(=O)[nH]c1=O	u	5148	x	-6	2	x	x	x
O=C(O)C1C2C=CC(O2)C1C(=O)Nc1ccc(S(=O)(=O)N2CCc3ccccc32)cc1 (centres undefined)	-4	10413	1	0	0	x	x	x
O=C(NCc1ccccc1F)Nc1ccc([N+](=O)[O-])cc1	-3	4300	6	-3	0	x	x	x
c1ccc2nc3c(nc2c1)c1ccccc1n3CCN1CCOCC1	-5	10550	-5	9	11	x	x	x
Cc1ccc(S(=O)(=O)N2CC(O)CC2C(=O)Nc2ccc3c(c2)CCC3)cc1 (centres undefined)	16	5020	2	-4	1	x	x	x
COc1cc([N+](=O)[O-])ccc1NC(=O)CSc1nnc(C)c(C)n1	-1	4128	-4	-3	0	x	x	x
COC(=O)CC1(CC(N)=O)SCCS1	-10	2905	x	0	0	x	x	x
O=C(NCc1cc(C(F)(F)F)ccc1Cl)c1cccc2c1C(=O)c1ccc(N3CCC(Cc4ccccc4)CC3)cc1S2(=O)=O	12	5976	x	18	7	7	8	16
CC1(C)C2CCC1(CS(=O)(=O)Nc1ccc(S(=O)(=O)N3CCCCC3)cc1)C(=O)C2 (centres undefined)	-2	8828	-2	2	2	x	x	x
CCOC(=O)C1CCCN(C(=O)c2ccc(OC)cc2)CC1 (centres undefined)	-6	3909	x	-4	0	x	x	x
COc1cccc(C(=O)OCC(=O)c2c[nH]c3ccccc23)c1O	-6	4429	4	-2	1	10	13	37*
COc1cc2c(cc1OC)C(C(N)=O)NCC2 (centres undefined)	-4	4326	x	-2	0	x	x	x
Cc1cc(-n2c(C)cc(C(=O)CSc3ccccn3)c2C)no1	-5	3340	x	-11	-1	x	x	x
Cc1[nH]c2ccc(CNS(=O)(=O)c3ccc(S(=O)(=O)N4CCOCC4)cc3)cc2c1C	-1	6262	2	0	0	2	-3	-2
CCN(CC)c1ccc2cc(C(=O)c3cccs3)c(=O)oc2c1	32	5733	x	33*	54*	22	21	16
Cc1ccc(OCC(=O)N(Cc2ccc(N(C)C)cc2)C2CCS(=O)(=O)C2)cc1C (centres undefined)	u	3505	-1	27	2	x	x	x
